Source: PubChem
FBW7 act = FBW7 E3 ligase activators, primary screen, biochemical, AlphaScreen, human | AlphaScreen FBW7–phospho-cyclin E peptide binding, activator screen | AID 1259310, 2017 | normalized activity (activation), % at 26.1 µM | hit rate 0.13% among 650,000; in the data active means normalized activity above about 1.9%;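 further: purified mutant Fbw7 with reduced substrate affinity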
MITF inh = MITF inhibitors, primary screen, biochemical, AlphaScreen, human; Microphthalmia-associated transcription factor (Homo sapiens), O75030; AlphaScreen MITF homodimerization, bead proximity signal; inhibition, % at 2.6 µM; hit rate 0.91% among 650,000; AID 1259374, 2018; in the data active means inhibition above about 50%
Target sequence (O75030 whole entry, looked up): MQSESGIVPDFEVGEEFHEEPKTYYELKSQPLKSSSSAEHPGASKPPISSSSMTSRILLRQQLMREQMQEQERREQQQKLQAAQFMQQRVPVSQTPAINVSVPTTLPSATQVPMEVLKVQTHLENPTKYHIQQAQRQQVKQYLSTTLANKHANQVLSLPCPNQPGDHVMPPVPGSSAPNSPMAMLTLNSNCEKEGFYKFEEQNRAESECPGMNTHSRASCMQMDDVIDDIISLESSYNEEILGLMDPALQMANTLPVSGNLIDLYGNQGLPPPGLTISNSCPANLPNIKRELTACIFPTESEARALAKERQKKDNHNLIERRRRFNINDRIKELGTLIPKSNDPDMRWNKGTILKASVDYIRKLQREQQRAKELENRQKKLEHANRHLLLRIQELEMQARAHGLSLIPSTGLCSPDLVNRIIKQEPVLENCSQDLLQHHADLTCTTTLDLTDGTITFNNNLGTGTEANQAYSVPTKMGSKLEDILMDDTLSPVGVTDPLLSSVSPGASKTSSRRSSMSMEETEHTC
GPR151 ag = activators of human GPR151, primary screen, cell-based, PathHunter beta-arrestin, luminescence; G-protein coupled receptor 151 (Homo sapiens), Q8TDV0; PathHunter beta-arrestin GPR151 cells; activation, % at 11.2 µM; hit rate 1% among 650,000; AID 1508602, 2020; in the data active means activation above about 4.9%
TEAD-YAP inh = TEAD-YAP interaction inhibition, primary screen, TEAD-YAP interaction inhibitor project, luminescence, HEK-TIYL cells; TEAD-Gal4/YAP UAS-luciferase luminescence; inhibition, % at 9.12 µM; hit rate 1.4% among 640,000; AID 1259422, 2018; in the data active means inhibition above about 32%
Each line names hits and unclear results; the compound was inactive in the other large screens. In the library only some 3.4% were active in any assay of this set; here they are far more common.

CCOC(=O)c1cccc(NC2C=CS(=O)(=O)C2)c1 (stereo not given)	TEAD-YAP inh 62.9
COc1ccccc1/C=N/Nc1nc(-c2ccccc2)cc(=O)[nH]1	TEAD-YAP inh 50
O=c1/c(=C\c2ccc(O)cc2)sc2nc3ccccc3n12	FBW7 act 2.0, TEAD-YAP inh 73
CC(C)n1c(Nc2ccncc2)nc2c(Nc3ccc(Oc4ccccc4)cc3)ncnc21	TEAD-YAP inh 45.2
CSCCC(NCCC(O)c1ccccc1)C(=O)O (stereo not given)	none
Cc1ccc2nc(-c3ccc(SCC(N)=O)nc3)[nH]c2c1	TEAD-YAP inh 53
COc1cccc(/C=N\Nc2ncc(F)c(N3CCOCC3)n2)c1O	MITF inh 86, TEAD-YAP inh 41
Cc1c(N=CN(C)C)cc([N+](=O)[O-])cc1[N+](=O)[O-]	none
COCCNc1ccc2ncc(-c3ccc(F)cc3)n2n1	none
COc1ccc([N+](=O)[O-])cc1NC(=O)c1c(C)nn(-c2ccccc2)c1Cl	none
CC(=O)Nc1cc2nn(-c3ccccc3)nc2cc1C	TEAD-YAP inh 50.1
CCOC(=O)C1=C(N)n2c(s/c(=C\c3ccc(O)cc3)c2=O)=C(C#N)C1c1ccc(O)cc1 (stereo not given)	none
COc1ccc(C(=O)c2ccc(N(C)C)cc2)c(OC)c1	TEAD-YAP inh 54.8
Cn1cc(S(=O)(=O)N2CCc3ccccc32)cc1C(=O)N1CCCCC1	none
CC(=O)Nc1cccc(-c2cnc3c(N4CCN(C(=O)c5ccco5)CC4)nccn23)c1	TEAD-YAP inh 93
O=c1c(O[C@@H]2OC([C@H](O)CO)[C@H](O)[C@H]2O)c(-c2ccc(O)c(O)c2)oc2cc(O)cc(O)c12 (stereo not given in full)	MITF inh 84.3
CCCNc1ccnc2c(-c3cccc(/C=C/C(=O)O)c3)cnn12	TEAD-YAP inh 63.9
CNC(=O)C(Cc1ccccc1)N1C(=O)C2C3C=CC(C3)C2C1=O (stereo not given)	none
COc1ccc(-n2ncc3c(N4CCOCC4)ncnc32)cc1	TEAD-YAP inh 91
CC(C)(C)OC(=O)N1Cc2[nH]cnc2CC1C(=O)O (stereo not given)	none
Cc1cccc(/C=C2\SC(=S)N(CCCC(=O)O)C2=O)c1	TEAD-YAP inh 74.6
Cn1ncc(Cl)c1C(=O)Nc1ccc2nc(NC(=O)C3CCCCC3)sc2c1	TEAD-YAP inh 57
COCCn1c(=O)n(Cc2ccccc2)c2cccnc21	none
c1ccc(-n2cnc3c(NC4CC4)nc(-c4ccc(N5CCOCC5)nc4)nc32)cc1	TEAD-YAP inh 45
Cc1c(C(=O)N(C)Cc2nccs2)cnn1-c1nccc(-c2ccc3c(c2)OCO3)n1	none
O=C1OCC2=C1C(c1ccc3c(c1)OCO3)Nc1ccc3ccccc3c12 (stereo not given)	TEAD-YAP inh 54
c1csc(C(c2nnnn2C2CCCCC2)N2CCN3CCCC3C2)c1 (stereo not given)	TEAD-YAP inh 62.5
CC(=O)NC(=O)c1cc2ccccc2oc1=Nc1ccc(C)cc1	TEAD-YAP inh 35
Cc1nc(N2CCCC2)c2cc(C)sc2n1	none
CCC(=O)NC(c1ccc2c(c1)OCO2)c1cc([N+](=O)[O-])c2cccnc2c1O (stereo not given)	MITF inh 63
CC(C)(C)OC(=O)N/N=C\c1ccc(OC(=O)c2ccco2)cc1	TEAD-YAP inh 59.4
Oc1c(Cl)cc(CN2CCOCC2)c2cccnc12	MITF inh 100.5, TEAD-YAP inh 85.5
COc1ccc(NC(=O)Nc2cc(C)ccn2)cc1	TEAD-YAP inh 41
Cc1ccc(N(C(=O)c2ccccc2F)C2C=CS(=O)(=O)C2)cc1C (stereo not given)	none
CN1CCN(C(c2ccc(N(C)C)cc2)c2nnnn2C2CCCC2)CC1 (stereo not given)	TEAD-YAP inh 51.2
COc1ccccc1N1CCN(Cc2cccc(OC)c2OC)CC1	none
CC1=C(C(=O)OCc2ccccc2)C(c2ccccc2[N+](=O)[O-])n2ncnc2N1 (stereo not given)	none
O=C(c1cc(Cl)ccn1)N1CCN(Cc2ccsc2)CC1	none
COC(=O)c1ccc(/C=N/NC(=O)C2COc3ccccc3O2)cc1 (stereo not given)	none
CC(C)c1ccc(NC(=O)CSc2nc3ccccc3n2S(=O)(=O)c2cccs2)cc1	none
Cc1ccc2cc3c(nc2c1C)OC(C)C(=O)N(Cc1ccco1)C3 (stereo not given)	TEAD-YAP inh 56
Oc1ccc(Br)cc1CN1CCN(Cc2ccncc2)CC1	MITF inh 54.4
